Inconclusive results are not listed. Activity calls are given as the source filed them. The calls were made as follows, unless noted: active = hit-call score of the fitted dose curve at least 0.9, where 1 is the maximum; inactive = score below 0.9.
Assays:
[1] = target: Retinoic acid receptor alpha (Homo sapiens) (UniProt P10276); assay: ATG_RARa_TRANS: Attagene TRANS-FACTORIAL HepG2 Assay for human Retinoic Acid Receptor alpha (RARa) (AID 2283005; active = hit-call score of the fitted dose curve at least 0.9, where 1 is the maximum)
Method in brief: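 Reporter transcripts, measured by RT-PCR with fluorescent labeling and capillary electrophoresis after 24 h dosing, reflect activity of an exogenous human RARa–GAL4 fusion in transiently transfected HepG2. Fitted for increase relative to DMSO.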

[2] = ATG_PPRE_CIS: Attagene CIS-FACTORIAL HepG2 Assay for human Peroxisome Proliferator-activated Response Element (PPRE) (AID 2282958); conditions: HepG2 PPRE cis-element reporter, Attagene transcription factor profiling; actives raise or lower the signal
Method in brief: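 HepG2 cells transiently transfected with multiplexed cis-element reporter units measure endogenous transcription factor activity. After 24 h compound exposure, reporter mRNA is quantified by RT-PCR, 6-FAM labeling, HpaI digestion and capillary electrophoresis; bidirectional fits are made against DMSO baseline.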

[3] = target: Estrogen receptor (Homo sapiens) (UniProt P03372); assay: ATG_ERa_TRANS: Attagene TRANS-FACTORIAL HepG2 Assay for human Estrogen Receptor alpha (ERa) (AID 2282970; active = hit-call score of the fitted dose curve at least 0.9, where 1 is the maximum); conditions: HepG2 Attagene TRANS ERa GAL4 reporter, mRNA
Method in brief: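 One of 30 multiplexed endpoints from a HepG2 TRANS system, this one reports ERa-Gal4-driven reporter mRNA. Transcripts were quantified 24 hours post-dosing by fluorescent RT-PCR and capillary electrophoresis, with activity scored as induction over DMSO.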

[4] = BSK_3C_Proliferation: Cell Proliferation Assessment in the BioMAP Diversity Plus: 3C Assay (AID 2283006); conditions: primary human endothelial cells (HUVEC);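 as to AC50: potency may reflect either rise or fall in cell number versus DMSO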
Method in brief: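 HUVEC, sub-confluent; 48 h chemical exposure; 10% TCA fix, 0.1% SRB stain, A560 total protein. Gain or loss of signal fitted both directions vs DMSO control.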

[5] = BSK_3C_Vis: BioMAP Diversity Plus: 3C Assay for Morphology Visualization (AID 2283025); conditions: primary human endothelial cells (HUVEC);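 also: fitted both ways so gain or loss versus DMSO counts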;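 as to AC50: light microscopy image of cell morphology used as background control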
Method in brief: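 HUVEC, 3C system; light microscopy of morphology at 24 h post-dose. Bidirectional fit vs DMSO baseline. Secondary readout, background-control function.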

[6] = read-out: Transforming growth factor beta 1 (TGFb1), TGFB1 (gene 7040); assay: BSK_BE3C_TGFb1: BioMAP Diversity Plus: BE3C Assay for Transforming growth factor beta 1 (TGFb1) Biomarker Activity (AID 2283036;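 also: TGF-b1 protein level measured by ELISA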); conditions: primary human bronchial epithelial cells; actives raise or lower the signal
Method in brief: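 Read-out: ELISA for TGF-b1 in primary human bronchial epithelial cultures, 24 h post-dose. Bidirectional curve fitting vs DMSO control; gain or loss of signal both scored.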

[7] = BSK_CASM3C_SRB: Viability Assessment in the BioMAP Diversity Plus: CASM3C Assay (AID 2283050); conditions: primary human coronary artery smooth muscle cells;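 also: total protein by SRB staining as cytotoxicity measure in parallel cultures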
[8] = read-out: Transforming growth factor beta 1 (TGFb1), TGFB1 (gene 7040); assay: BSK_KF3CT_TGFb1: BioMAP Diversity Plus: KF3CT Assay for Transforming growth factor beta 1 (TGFb1) Biomarker Activity (AID 2283072); conditions: primary human keratinocytes with fibroblasts; actives raise or lower the signal
Method in brief: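 Read-out: ELISA for TGF-b1 in keratinocyte/foreskin fibroblast human skin co-culture, 24 h after dosing; bidirectional curve fit vs DMSO baseline; gain or loss of signal scored.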

CD40, CD40 (gene 958) = assay: BSK_LPS_CD40: BioMAP Diversity Plus: LPS Assay for CD40 Biomarker Activity (AID 2283076); conditions: primary human HUVEC with PBMC; actives raise or lower the signal
Method in brief: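 Primary human umbilical vein endothelial cells co-cultured with peripheral blood mononuclear cells, LPS-stimulated, were dosed with chemical and read 24 h later. CD40 levels were measured by ELISA and fitted bidirectionally against DMSO as negative control and baseline.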

CD69, CD69 (gene 969) = assay: BSK_SAg_CD69: BioMAP Diversity Plus: SAg Assay for CD69 Biomarker Activity (AID 2283089); conditions: primary human HUVEC with PBMC; actives raise or lower the signal
Method in brief: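 HUVEC co-cultured with PBMC were dosed with chemical, and CD69 was measured by ELISA with fluorescence read-out 24 h later. Bidirectional curve fitting used DMSO as negative control and activity baseline.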

[9] = read-out: Monocyte Chemoattractant Protein-1 (MCP1), CCL2 (gene 6347); assay: BSK_SAg_MCP1: BioMAP Diversity Plus: SAg Assay for Monocyte Chemoattractant Protein-1 (MCP1) Biomarker Activity (AID 2283090); conditions: primary human HUVEC with PBMC; actives raise or lower the signal
Method in brief: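 Values derive from bidirectional fitting of ELISA-measured MCP1 against DMSO controls. Readings were taken 24 h after dosing human vascular endothelial cells co-cultured with peripheral blood mononuclear cells under superantigen stimulation.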

[10] = read-out: Monokine induced gamma interferon (MIG), CXCL9 (gene 4283); assay: BSK_SAg_MIG: BioMAP Diversity Plus: SAg Assay for Monokine induced gamma interferon (MIG) Biomarker Activity (AID 2283092); conditions: primary human HUVEC with PBMC; actives raise or lower the signal
Method in brief: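 HUVEC plus human PBMC co-culture, chemicals dosed and MIG (CXCL9) quantified by ELISA at 24 h. Bidirectional curve fitting against DMSO as negative control and baseline, so both gain and loss of signal count as activity.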

[11] = BSK_SAg_Proliferation: Cell Proliferation Assessment in the BioMAP Diversity Plus: SAg Assay (AID 2283095); conditions: primary human HUVEC with PBMC;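 also: relative cell number as total protein by SRB absorbance in sub-confluent culture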
Method in brief: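 HUVEC/PBMC co-culture, 96-well. TCA-fixed (10%), 0.1% SRB stain, A560 at 96 h. Protein content used as viability readout; bidirectional fitting vs DMSO control.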

[12] = BSK_BT_PBMCCytotoxicity: PBMC Cytotoxicity Assessment in the BioMAP Diversity Plus: BT Assay (AID 2284225); conditions: primary human B cells with PBMC;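 also: PBMC viability measured by Alamar Blue dye reduction fluorescence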
Method in brief: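 Primary human co-culture of B cells and PBMC, pre-dosed 1 h then activated with SEB and TSST-1. Cytotoxicity is taken from Alamar Blue dye reduction, added for 6 h at the end of a 90 h incubation.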

[13] = read-out: Secreted IgG (sIgG), gene 3500; assay: BSK_BT_sIgG: BioMAP Diversity Plus: BT Assay for Secreted IgG (sIgG) Biomarker Activity (AID 2284226); conditions: primary human B cells with PBMC
Method in brief: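 Human B cell/PBMC co-culture; compound exposure 24 h; sIgG by ELISA; gain-of-signal fit vs DMSO baseline.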

[14] = read-out: Interleukin 6 (IL6), IL6 (gene 3569); assay: BSK_BT_xIL6: BioMAP Diversity Plus: BT Assay for Interleukin 6 (IL6) Biomarker Activity (AID 2284228); conditions: primary human B cells with PBMC
Method in brief: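 Human B cell plus PBMC co-culture exposed to test chemical for 24 h; secreted IL-6 quantified by Luminex xMAP bead assay. Activity fitted in the positive direction against DMSO as negative control and baseline.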

[15] = read-out: Tumor necrosis factor (Homo sapiens) (UniProt P01375); assay: BSK_BT_xTNFa: BioMAP Diversity Plus: BT Assay for Tumor necrosis factor alpha (TNF-alpha) Biomarker Activity (AID 2284230); conditions: primary human B cells with PBMC
Method in brief: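 B cells with PBMC in co-culture, dosed and sampled at 24 h; secreted TNF-alpha measured by Luminex xMAP bead assay. Activity fitted in the gain direction against DMSO as negative control and baseline.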

[16] = read-out: Vascular cell adhesion molecule 1 (VCAM1), VCAM1 (gene 7412); assay: BSK_MyoF_VCAM1: BioMAP Diversity Plus: MyoF Assay for Vascular cell adhesion molecule 1 (VCAM1) Biomarker Activity (AID 2284231); conditions: primary human lung fibroblasts
Method in brief: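 Primary human lung fibroblasts were dosed with test chemical for 24 h, then cell-surface VCAM-1 was measured by ELISA. Activity was fitted in the positive direction against DMSO as negative control and baseline.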

[17] = read-out: Interleukin 17F (IL17F), IL17F (gene 112744); assay: BSK_BT_xIL17F: BioMAP Diversity Plus: BT Assay for Interleukin 17F (IL17F) Biomarker Activity (AID 2284243); conditions: primary human B cells with PBMC
Method in brief: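 B cell/PBMC co-culture (human primary), 24 h compound exposure; sIL-17F by Luminex xMAP; gain-of-signal fit vs DMSO baseline.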

[18] = read-out: Actin alpha 1 (ACTA1), ACTA1 (gene 58); assay: BSK_MyoF_ACTA1: BioMAP Diversity Plus: MyoF Assay for Actin alpha 1 (ACTA1) Biomarker Activity (AID 2284244); conditions: primary human lung fibroblasts
Method in brief: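 ELISA read-out of a-SMA in primary human lung fibroblast cultures, 24 h post-dosing. Activity scored in the positive direction versus DMSO baseline.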

Tumor necrosis factor (Homo sapiens), sequence (P01375 whole entry, looked up): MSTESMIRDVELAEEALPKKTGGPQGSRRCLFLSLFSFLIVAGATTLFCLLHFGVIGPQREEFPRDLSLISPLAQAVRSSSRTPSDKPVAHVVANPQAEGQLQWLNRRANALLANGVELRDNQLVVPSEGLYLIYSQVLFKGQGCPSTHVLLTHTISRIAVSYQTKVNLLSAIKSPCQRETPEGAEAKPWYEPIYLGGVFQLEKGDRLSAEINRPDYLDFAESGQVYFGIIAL
Retinoic acid receptor alpha (Homo sapiens), sequence (P10276 whole entry, looked up, the tested form may be a part): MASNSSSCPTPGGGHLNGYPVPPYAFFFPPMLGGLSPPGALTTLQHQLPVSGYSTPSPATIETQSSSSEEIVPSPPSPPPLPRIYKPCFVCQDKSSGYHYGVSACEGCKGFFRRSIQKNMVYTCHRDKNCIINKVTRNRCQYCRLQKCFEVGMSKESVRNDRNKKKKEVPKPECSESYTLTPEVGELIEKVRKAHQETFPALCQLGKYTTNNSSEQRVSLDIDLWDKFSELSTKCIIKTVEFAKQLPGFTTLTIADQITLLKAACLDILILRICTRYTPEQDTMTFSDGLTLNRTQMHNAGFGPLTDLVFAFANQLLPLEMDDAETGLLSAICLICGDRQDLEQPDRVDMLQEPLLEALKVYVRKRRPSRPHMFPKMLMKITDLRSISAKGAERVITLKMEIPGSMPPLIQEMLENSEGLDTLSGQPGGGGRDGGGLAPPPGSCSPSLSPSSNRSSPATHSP
Estrogen receptor (Homo sapiens), sequence (P03372 whole entry, looked up, the tested form may be a part): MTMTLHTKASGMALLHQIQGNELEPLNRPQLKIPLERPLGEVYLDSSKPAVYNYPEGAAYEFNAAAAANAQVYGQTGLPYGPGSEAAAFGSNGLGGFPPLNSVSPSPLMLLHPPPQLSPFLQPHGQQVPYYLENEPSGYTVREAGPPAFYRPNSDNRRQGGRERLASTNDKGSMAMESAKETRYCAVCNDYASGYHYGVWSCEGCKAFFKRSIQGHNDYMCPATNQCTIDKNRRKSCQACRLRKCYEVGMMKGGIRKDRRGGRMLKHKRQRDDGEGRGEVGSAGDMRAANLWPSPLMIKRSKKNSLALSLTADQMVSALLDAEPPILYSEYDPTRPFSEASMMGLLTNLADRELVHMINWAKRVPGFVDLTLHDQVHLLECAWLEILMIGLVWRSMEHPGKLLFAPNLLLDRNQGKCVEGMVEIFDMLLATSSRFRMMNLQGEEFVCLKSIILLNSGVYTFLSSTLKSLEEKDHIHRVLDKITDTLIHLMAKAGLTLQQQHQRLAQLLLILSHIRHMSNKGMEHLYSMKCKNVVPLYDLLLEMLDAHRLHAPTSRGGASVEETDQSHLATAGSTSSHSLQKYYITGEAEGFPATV

Cc1ccnc(N)c1
outcome [1]: inactive

CCOc1ccc2c(c1)C(C)CC(C)(C)N2 (configuration not stated)
outcome [2]: inactive
outcome [1]: inactive

CCCCCCC1CCC(=O)O1 (configuration not stated)
outcome [3]: inactive
outcome [1]: inactive

O=C1CCCCCCCCCCCCCC1
AC50 [3]: 26.5 µM (active)

Sc1nc2ccccc2s1
outcome [4]: inactive
outcome [5]: inactive
outcome [6]: inactive
outcome [7]: inactive
outcome [8]: inactive
outcome (CD40, CD40 (gene 958)): inactive
outcome (CD69, CD69 (gene 969)): inactive
outcome [9]: inactive
outcome [10]: inactive
outcome [11]: inactive
outcome [12]: inactive
outcome [13]: inactive
outcome [14]: inactive
outcome [15]: inactive
outcome [16]: inactive
outcome [17]: inactive
outcome [18]: inactive

CCOC(=O)CC(=O)OCC
outcome [1]: inactive

C/C=C(\C)C(=O)OCC/C=C\CC
outcome [1]: inactive

NC(N)=Nc1nc(CSCCC(N)=NS(N)(=O)=O)cs1
outcome [3]: inactive

Cc1cc(-n2nc3ccc(Cl)cc3n2)c(O)c(C(C)(C)C)c1
outcome [4]: inactive
outcome [5]: inactive
outcome [6]: inactive
outcome [7]: inactive
outcome [8]: inactive
outcome (CD40, CD40 (gene 958)): inactive
outcome (CD69, CD69 (gene 969)): inactive
outcome [9]: inactive
outcome [10]: inactive
outcome [11]: inactive
outcome [12]: inactive
outcome [13]: inactive
outcome [14]: inactive
outcome [15]: inactive
outcome [16]: inactive
outcome [17]: inactive
outcome [18]: inactive

CC(=O)Nc1c(I)c(NC(C)=O)c(I)c(C(=O)O)c1I
outcome [1]: inactive

CC(C)CC(=O)CC(C)CC(C)C (configuration not stated)
AC50 [4]: 36.6 µM (active)
AC50 [5]: 37.8 µM (active)
outcome [6]: inactive
AC50 [7]: 31.6 µM (active)
outcome [8]: inactive
outcome (CD40, CD40 (gene 958)): inactive
outcome (CD69, CD69 (gene 969)): inactive
outcome [9]: inactive
outcome [10]: inactive
outcome [11]: inactive
outcome [12]: inactive
outcome [13]: inactive
outcome [14]: inactive
outcome [15]: inactive
outcome [16]: inactive
outcome [17]: inactive
outcome [18]: inactive

CN1CCCC1
outcome [3]: inactive
outcome [1]: inactive

CCCCCCC(O)CCCCCCCCCCC(=O)OC (configuration not stated)
outcome [1]: inactive
outcome [4]: inactive
outcome [5]: inactive
outcome [6]: inactive
outcome [7]: inactive
outcome [8]: inactive
outcome (CD40, CD40 (gene 958)): inactive
outcome (CD69, CD69 (gene 969)): inactive
outcome [9]: inactive
outcome [10]: inactive
outcome [11]: inactive
outcome [12]: inactive
outcome [13]: inactive
outcome [14]: inactive
outcome [15]: inactive
outcome [16]: inactive
outcome [17]: inactive
outcome [18]: inactive

CN(C)CCC(c1ccc(Cl)cc1)c1ccccn1 (configuration not stated)
outcome [4]: inactive
outcome [5]: inactive
outcome [6]: inactive
outcome [7]: inactive
outcome [8]: inactive
outcome (CD40, CD40 (gene 958)): inactive
outcome (CD69, CD69 (gene 969)): inactive
outcome [9]: inactive
outcome [10]: inactive
outcome [11]: inactive
outcome [12]: inactive
outcome [13]: inactive
outcome [14]: inactive
outcome [15]: inactive
outcome [16]: inactive
outcome [17]: inactive
outcome [18]: inactive

CCCCCCCCCC/C=C/C1CC(=O)OC1=O (configuration not stated)
outcome [4]: inactive
outcome [5]: inactive
outcome [6]: inactive
outcome [7]: inactive
outcome [8]: inactive
outcome (CD40, CD40 (gene 958)): inactive
outcome (CD69, CD69 (gene 969)): inactive
outcome [9]: inactive
outcome [10]: inactive
outcome [11]: inactive
outcome [12]: inactive
outcome [13]: inactive
outcome [14]: inactive
outcome [15]: inactive
outcome [16]: inactive
outcome [17]: inactive
outcome [18]: inactive

O=C(C(=O)c1ccccc1)c1ccccc1
outcome [4]: inactive
outcome [5]: inactive
outcome [6]: inactive
outcome [7]: inactive
outcome [8]: inactive
outcome (CD40, CD40 (gene 958)): inactive
outcome (CD69, CD69 (gene 969)): inactive
outcome [9]: inactive
outcome [10]: inactive
outcome [11]: inactive
outcome [12]: inactive
outcome [13]: inactive
outcome [14]: inactive
outcome [15]: inactive
outcome [16]: inactive
outcome [17]: inactive
outcome [18]: inactive

c1cc[c]([Bi]([c]2ccccc2)[c]2ccccc2)cc1
AC50 [3]: 4.16 µM (active)

CC(C)(Oc1ccc(Cl)cc1)C(=O)O
outcome [2]: inactive

OCCc1ccccn1
outcome [2]: inactive

CCO[Si](CCCN)(OCC)OCC
outcome [2]: inactive

CCC(C)(CCC(C)C)C(=O)O (configuration not stated)
outcome [1]: inactive
